# Reference: article PMC7862700, “An all-to-all approach to the identification of sequence-specific readers for epigenetic DNA modifications on cytosine”
# Tests used:
# Assay in all cases: DAPPL (digital affinity profiling via proximity ligation, sequencing); 10 mM Tris-HCl pH 7.5, 50 mM NaCl, 1 mM DTT, 4% glycerol, room temperature, 30 min; GST-TFs on glutathione beads, 16-mer random dsDNA library, 0.1% formaldehyde crosslink after washing; high values mean tight binding
# Conditions in all cases: protein: recombinant; tags: N-terminal GST; dsDNA, one strand shown
# FLI1 = target: T1, FLI1 (Homo sapiens, UniProt Q01543 1-452)
# T1 sequence: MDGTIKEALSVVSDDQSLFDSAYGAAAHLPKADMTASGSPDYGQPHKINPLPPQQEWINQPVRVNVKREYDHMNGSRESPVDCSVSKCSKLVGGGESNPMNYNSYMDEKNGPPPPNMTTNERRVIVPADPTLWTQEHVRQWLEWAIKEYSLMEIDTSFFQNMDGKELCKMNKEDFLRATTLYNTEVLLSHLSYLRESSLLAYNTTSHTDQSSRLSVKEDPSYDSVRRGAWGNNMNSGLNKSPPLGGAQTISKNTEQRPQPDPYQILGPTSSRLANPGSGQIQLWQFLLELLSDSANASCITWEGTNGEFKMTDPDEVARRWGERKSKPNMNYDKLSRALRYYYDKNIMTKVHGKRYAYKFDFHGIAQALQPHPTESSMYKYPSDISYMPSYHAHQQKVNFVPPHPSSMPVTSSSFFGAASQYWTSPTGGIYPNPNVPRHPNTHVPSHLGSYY
# Procedure, shortened: (§1)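 Human transcription factors fused to GST were expressed in yeast, captured on glutathione beads, given DNA barcodes and pooled with a GST-only negative control. Pools were incubated with 200 nmole of a 16-mer random double-stranded DNA library in Tris/NaCl/DTT/glycerol buffer at room temperature for 30 min. They were then washed, crosslinked with 0.1% formaldehyde, proximity-ligated (BsaI/T4 ligase, 1 h, 37 °C), PCR-amplified and sequenced on an Illumina NextSeq500. Binding signal is each 6-mer's read frequency for a factor divided by its frequency for the GST control.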
# ELK1 = target: T2, ELK1 (Homo sapiens, UniProt P19419 1-428)
# T2 sequence: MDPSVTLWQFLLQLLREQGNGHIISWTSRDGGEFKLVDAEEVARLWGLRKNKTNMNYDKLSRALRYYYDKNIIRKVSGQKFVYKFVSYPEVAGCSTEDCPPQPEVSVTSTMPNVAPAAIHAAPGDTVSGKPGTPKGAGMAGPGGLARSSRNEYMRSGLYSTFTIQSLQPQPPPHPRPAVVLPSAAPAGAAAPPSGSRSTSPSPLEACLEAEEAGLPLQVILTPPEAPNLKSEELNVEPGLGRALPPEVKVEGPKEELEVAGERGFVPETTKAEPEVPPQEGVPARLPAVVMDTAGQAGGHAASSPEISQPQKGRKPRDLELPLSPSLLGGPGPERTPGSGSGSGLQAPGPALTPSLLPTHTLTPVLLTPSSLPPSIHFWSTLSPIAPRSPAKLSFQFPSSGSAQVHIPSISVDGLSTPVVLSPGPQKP
# Procedure, shortened: as §1
# GABPA = target: T3, GABPA (Homo sapiens, UniProt Q06546 1-454)
# T3 sequence: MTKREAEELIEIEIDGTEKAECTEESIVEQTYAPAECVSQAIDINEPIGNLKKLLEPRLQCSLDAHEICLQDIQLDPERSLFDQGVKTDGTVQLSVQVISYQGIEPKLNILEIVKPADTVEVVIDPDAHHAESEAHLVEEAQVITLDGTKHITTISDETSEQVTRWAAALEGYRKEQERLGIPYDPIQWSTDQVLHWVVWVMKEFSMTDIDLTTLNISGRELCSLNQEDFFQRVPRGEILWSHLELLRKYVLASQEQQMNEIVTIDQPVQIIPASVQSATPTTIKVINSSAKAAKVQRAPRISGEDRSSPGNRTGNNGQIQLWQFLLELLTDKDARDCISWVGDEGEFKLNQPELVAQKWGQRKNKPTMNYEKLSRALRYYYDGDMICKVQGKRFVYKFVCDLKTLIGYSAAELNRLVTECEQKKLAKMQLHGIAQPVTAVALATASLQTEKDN
# Procedure, shortened: as §1
# ERG = target: T4, ERG (Homo sapiens, UniProt P11308 1-479)
# T4 sequence: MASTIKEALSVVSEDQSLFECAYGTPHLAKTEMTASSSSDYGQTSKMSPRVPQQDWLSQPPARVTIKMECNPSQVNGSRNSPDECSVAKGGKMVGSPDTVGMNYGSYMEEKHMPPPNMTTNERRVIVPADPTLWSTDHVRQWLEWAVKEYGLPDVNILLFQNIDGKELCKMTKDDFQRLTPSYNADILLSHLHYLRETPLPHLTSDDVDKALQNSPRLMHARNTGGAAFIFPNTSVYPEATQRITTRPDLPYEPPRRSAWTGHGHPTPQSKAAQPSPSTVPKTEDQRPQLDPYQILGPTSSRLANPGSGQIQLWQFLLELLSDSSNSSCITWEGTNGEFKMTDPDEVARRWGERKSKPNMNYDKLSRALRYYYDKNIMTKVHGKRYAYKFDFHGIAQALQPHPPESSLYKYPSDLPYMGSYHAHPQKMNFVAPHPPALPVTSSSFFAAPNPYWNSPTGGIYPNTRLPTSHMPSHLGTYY
# Procedure, shortened: as §1
# ELF1 = ELF1 (Homo sapiens, UniProt P32519 1-619)
# Sequence of ELF1 (P32519 whole entry): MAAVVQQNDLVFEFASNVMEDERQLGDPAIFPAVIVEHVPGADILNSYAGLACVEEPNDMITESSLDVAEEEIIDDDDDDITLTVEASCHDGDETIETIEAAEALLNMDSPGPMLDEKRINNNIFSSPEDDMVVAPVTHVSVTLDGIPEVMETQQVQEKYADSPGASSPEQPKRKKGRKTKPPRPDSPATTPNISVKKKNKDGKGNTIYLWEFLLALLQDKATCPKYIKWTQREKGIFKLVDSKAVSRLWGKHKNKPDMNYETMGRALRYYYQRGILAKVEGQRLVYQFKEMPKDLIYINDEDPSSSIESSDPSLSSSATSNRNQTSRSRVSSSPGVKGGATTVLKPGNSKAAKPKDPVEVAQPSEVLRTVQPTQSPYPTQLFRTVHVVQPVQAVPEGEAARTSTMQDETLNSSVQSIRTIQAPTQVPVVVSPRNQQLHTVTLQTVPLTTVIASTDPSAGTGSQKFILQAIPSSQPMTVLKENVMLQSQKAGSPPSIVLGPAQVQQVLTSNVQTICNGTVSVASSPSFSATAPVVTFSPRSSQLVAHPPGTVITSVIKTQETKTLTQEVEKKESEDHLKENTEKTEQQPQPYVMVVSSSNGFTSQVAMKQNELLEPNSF
# Procedure, shortened: as §1
# EHF = target: T5, EHF (Homo sapiens, UniProt Q9NZC4 1-300)
# T5 sequence: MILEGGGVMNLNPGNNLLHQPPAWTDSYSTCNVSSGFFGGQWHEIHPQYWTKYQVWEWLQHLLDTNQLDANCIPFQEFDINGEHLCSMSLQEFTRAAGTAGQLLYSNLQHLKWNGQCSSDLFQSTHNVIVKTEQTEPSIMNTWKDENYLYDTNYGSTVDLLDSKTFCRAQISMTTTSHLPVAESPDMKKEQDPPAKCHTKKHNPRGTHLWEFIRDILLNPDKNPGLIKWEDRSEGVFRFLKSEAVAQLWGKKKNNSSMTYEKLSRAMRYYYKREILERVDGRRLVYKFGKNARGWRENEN
# Procedure, shortened: as §1
# SPI1 = SPI1 (Homo sapiens, UniProt P17947 1-270)
# Procedure, shortened: as §1
# SPIB = SPIB (Homo sapiens, UniProt Q01892 1-262)
# Sequence of SPIB (Q01892 whole entry): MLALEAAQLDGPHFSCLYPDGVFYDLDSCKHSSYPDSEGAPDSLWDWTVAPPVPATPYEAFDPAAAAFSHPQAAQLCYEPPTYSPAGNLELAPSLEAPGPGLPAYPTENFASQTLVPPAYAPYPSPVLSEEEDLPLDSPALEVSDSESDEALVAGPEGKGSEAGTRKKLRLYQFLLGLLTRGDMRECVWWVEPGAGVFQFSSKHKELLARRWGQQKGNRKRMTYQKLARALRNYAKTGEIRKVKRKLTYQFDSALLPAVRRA
# Procedure, shortened: as §1
# ELK3 = target: T6, ELK3 (Homo sapiens, UniProt P41970 1-407)
# T6 sequence: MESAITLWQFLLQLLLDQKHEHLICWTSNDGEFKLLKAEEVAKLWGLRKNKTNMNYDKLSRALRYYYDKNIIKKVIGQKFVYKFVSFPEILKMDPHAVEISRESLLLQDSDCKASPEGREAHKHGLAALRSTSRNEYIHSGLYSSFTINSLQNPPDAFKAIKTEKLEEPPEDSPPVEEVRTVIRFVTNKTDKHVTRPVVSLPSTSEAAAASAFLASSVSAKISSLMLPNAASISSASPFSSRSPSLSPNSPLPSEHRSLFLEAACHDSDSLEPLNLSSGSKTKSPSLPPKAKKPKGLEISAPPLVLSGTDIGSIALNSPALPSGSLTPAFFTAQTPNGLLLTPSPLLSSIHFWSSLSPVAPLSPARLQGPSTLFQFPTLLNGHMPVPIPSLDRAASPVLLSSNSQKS
# Procedure, shortened: as §1
Sequence,binding signal (FLI1),binding signal (ELK1),binding signal (GABPA),binding signal (ERG),binding signal (ELF1),binding signal (EHF),binding signal (SPI1),binding signal (SPIB),binding signal (ELK3)
GCCTTT,"1.33 fold enrichment (6-mer frequency, TF over GST control)","1.3 fold enrichment (6-mer frequency, TF over GST control)","1.32 fold enrichment (6-mer frequency, TF over GST control)","1.2 fold enrichment (6-mer frequency, TF over GST control)","1.28 fold enrichment (6-mer frequency, TF over GST control)","1.35 fold enrichment (6-mer frequency, TF over GST control)","1.49 fold enrichment (6-mer frequency, TF over GST control)","1.35 fold enrichment (6-mer frequency, TF over GST control)","1.27 fold enrichment (6-mer frequency, TF over GST control)"
CTCGCG,"1.47 fold enrichment (6-mer frequency, TF over GST control)","1.35 fold enrichment (6-mer frequency, TF over GST control)","1.55 fold enrichment (6-mer frequency, TF over GST control)","1.42 fold enrichment (6-mer frequency, TF over GST control)","1.41 fold enrichment (6-mer frequency, TF over GST control)","1.32 fold enrichment (6-mer frequency, TF over GST control)","1.39 fold enrichment (6-mer frequency, TF over GST control)","1.45 fold enrichment (6-mer frequency, TF over GST control)","1.34 fold enrichment (6-mer frequency, TF over GST control)"
CTGTCA,"1.21 fold enrichment (6-mer frequency, TF over GST control)","1.11 fold enrichment (6-mer frequency, TF over GST control)","1.2 fold enrichment (6-mer frequency, TF over GST control)","1.14 fold enrichment (6-mer frequency, TF over GST control)","1.19 fold enrichment (6-mer frequency, TF over GST control)","1.12 fold enrichment (6-mer frequency, TF over GST control)","1.1 fold enrichment (6-mer frequency, TF over GST control)","1.15 fold enrichment (6-mer frequency, TF over GST control)","1.08 fold enrichment (6-mer frequency, TF over GST control)"
AACAAG,"1.08 fold enrichment (6-mer frequency, TF over GST control)","1.08 fold enrichment (6-mer frequency, TF over GST control)","1.15 fold enrichment (6-mer frequency, TF over GST control)","1.14 fold enrichment (6-mer frequency, TF over GST control)","1.13 fold enrichment (6-mer frequency, TF over GST control)","1.17 fold enrichment (6-mer frequency, TF over GST control)","1.04 fold enrichment (6-mer frequency, TF over GST control)","1.06 fold enrichment (6-mer frequency, TF over GST control)","1.22 fold enrichment (6-mer frequency, TF over GST control)"
TAGTCC,"1.09 fold enrichment (6-mer frequency, TF over GST control)","1.05 fold enrichment (6-mer frequency, TF over GST control)","1.12 fold enrichment (6-mer frequency, TF over GST control)","1.08 fold enrichment (6-mer frequency, TF over GST control)","1.15 fold enrichment (6-mer frequency, TF over GST control)","1.05 fold enrichment (6-mer frequency, TF over GST control)","1.07 fold enrichment (6-mer frequency, TF over GST control)","1.06 fold enrichment (6-mer frequency, TF over GST control)","1.07 fold enrichment (6-mer frequency, TF over GST control)"
CCCCGG,"1.19 fold enrichment (6-mer frequency, TF over GST control)","1.18 fold enrichment (6-mer frequency, TF over GST control)","1.15 fold enrichment (6-mer frequency, TF over GST control)","1.3 fold enrichment (6-mer frequency, TF over GST control)","1.22 fold enrichment (6-mer frequency, TF over GST control)","1.24 fold enrichment (6-mer frequency, TF over GST control)","1.16 fold enrichment (6-mer frequency, TF over GST control)","1.27 fold enrichment (6-mer frequency, TF over GST control)","1.2 fold enrichment (6-mer frequency, TF over GST control)"
CCTCGG,"1.2 fold enrichment (6-mer frequency, TF over GST control)","1.17 fold enrichment (6-mer frequency, TF over GST control)","1.2 fold enrichment (6-mer frequency, TF over GST control)","1.2 fold enrichment (6-mer frequency, TF over GST control)","1.24 fold enrichment (6-mer frequency, TF over GST control)","1.33 fold enrichment (6-mer frequency, TF over GST control)","1.14 fold enrichment (6-mer frequency, TF over GST control)","1.15 fold enrichment (6-mer frequency, TF over GST control)","1.05 fold enrichment (6-mer frequency, TF over GST control)"
